Experimental data from ChEMBL document CHEMBL3988442, “University of Dundee, Small-Polar-MMV Screening Library” (2021).
Where “and” joins values, the source holds several entries; their conditions need not be identical. Equal values may be shown once. In all, about 34,000 compounds went through this assay and about 290 (0.85%) showed an effect of 50% or more. Many of the other results were omitted from the sample, so strong results are more common in it than they were.

Test system: Plasmodium falciparum
Assay: Plasmodium falciparum sporozoite viability assay
Type: functional, organism-based
Parameters: scale not given: in the data most compounds retested in dose-response had high values

| Structure (SMILES) | Percent Effect [%] | Percent Effect (10 mM as filed; unlikely as a test dose) |
| --- | --- | --- |
| CN(C)C(=O)c1cnc(-c2ccc3c(c2)OCO3)s1 |  | -22.33% and -36.75% |
| CNc1cncc(C2CCCN2C(=O)c2ccc3c(c2)CCC3)n1 (configuration not stated) | 5.523 |  |
| NC(=O)C1CN(C(=O)Nc2ccc(SC(F)(F)F)cc2)CCO1 (configuration not stated) | 26.37 |  |
| CSc1ccc(-c2nc(CN3CCC(NC(C)=O)CC3)c(C)o2)cc1 |  | 0.03712% and -0.9585% and 6.229% |
| CCN1CCCC1CNCc1cc2ccccc2[nH]c1=O (configuration not stated) | 24.74 |  |
| CN(Cc1nnc(-c2ccco2)o1)Cc1nc2c(s1)CCCC2 |  | -11.23% and -0.3712% and 0.4353% |
| Cn1cnc2c1CCN(Cc1csc(-c3ccc(F)cc3)n1)C2 |  | -9.047% and 9.476% and -2.391% |
| Cc1noc(C)c1C(=O)N1C[C@@H]2CN(Cc3cccnc3)CCO[C@@H]2C1 | -15.82 |  |
| Cc1cccc(CN2CCC(c3csc4nccn34)CC2)n1.O=CO | 3.885 |  |
| Cc1cccc(-c2noc(CN3CCc4c(ncn4C4CC4)C3)n2)c1 |  | 39.81% and 43.38% |
| Cc1nc(C)n(C2CCCN(C(=O)CCOC(C)C)C2)n1 (configuration not stated) | 5.53 |  |
| c1csc(-c2noc(CN3CCc4c(ncn4C4CC4)C3)n2)c1 |  | 59.38% and 60.81% |
| Cn1cnc2c1CCN(Cc1nc(-c3ccco3)no1)C2 |  | 12.07% and 12.49% |
| Cc1ccnc(NC(=O)c2ccc(-n3ncc(C#N)c3N)cc2)c1 | 11.53 |  |
| CCOc1cc(/C=C/c2ncc(C(=O)O)s2)cc(Br)c1OC | 6.645 |  |
| COc1cc(N2C[C@@H]3COC[C@]3(COCc3ccccn3)C2)ncn1.O=C(O)C(F)(F)F.O=C(O)C(F)(F)F | 7.967 |  |
| COc1cccc(CN2CCCCCC2c2sccc2C)c1O (configuration not stated) |  | 49.38% and 41.71% |
| COc1c(CNCc2ccc3c(c2)OCO3)c(C(C)C)nn1C | 7.092 |  |
| OCC1CCCN1c1cc(NCCNc2cccnn2)ncn1 (configuration not stated) |  | 9.971% and -4.087% |
| c1cncc(CCc2nc(C3CC3)nn2-c2ccc3c(c2)OCCO3)c1 |  | 41.36% and 42.97% |
| Cc1nccc(C(=O)N2CCCC(c3cc(C(F)(F)F)[nH]n3)C2)n1 (configuration not stated) | 8.419 |  |
| CCOc1ccccc1OC1CCN(Cc2ccn(C)c(=O)c2)CC1 | 8.133 |  |
| CC(C)(C)n1ncc2c(=O)n(CC(=O)NCCc3ccccc3)cnc21 |  | -2.076% and -3.898% |
| CC(C)(CO)NCc1ccc(OCc2ccc3c(c2)OCCO3)cc1.Cl |  | 25.27% and 55.16% |
| Cc1ccc(C(=O)NCC(O)c2cccc(F)c2)c(=O)[nH]1 (configuration not stated) | -4.578 |  |

| Structure (SMILES) | Percent Effect [%] | Percent Effect (10 mM as filed; unlikely as a test dose) |
| --- | --- | --- |
| COCCN1CCCC1c1ccnc(-c2ccccc2)n1 (configuration not stated) | 6.777 |  |
| CC(=O)N1CCCC(C(=O)c2cnn(-c3ccc(F)cc3)c2N)C1 (configuration not stated) |  | 27.98% and 70.48% and 45.02% |
| CN(C)CCN1C(=O)CC[C@@H]2[C@H]1CCN2Cc1cccc(C#N)c1.O=C(O)C(F)(F)F.O=C(O)C(F)(F)F | -0.2577 |  |
| O[C@H]1CN(c2nc(-c3ccccc3)no2)C[C@@H]1N1CCOCC1 |  | -27.06% and -32.72% |
| COc1cccc(CSCC2=Nc3ccccc3S(=O)(=O)N2)c1 | -15.51 |  |
| CC(C)(C)n1ncc2c1CCCC2NCc1cccc(C(N)=O)c1 (configuration not stated) |  | -6.583% and -14.2% |
| CSc1ccc(OCCN2CCNC(=O)CC2)cc1 | -10.56 |  |
| Cc1nc(CN2CCC2(CCCc2ccccn2)C(=O)N(C)C)co1 (configuration not stated) | 12.32 |  |
| O=C(NCCc1ccccc1)N1CCC(C2OCCO2)CC1 |  | 28.36% and 65.96% |
| O=C(CCc1ccco1)Nc1cc(C(F)(F)F)c[nH]c1=O | -11.4 |  |
| CC(C)(C)CC1CCCN1Cc1nc(-c2ccco2)no1 (configuration not stated) |  | 58.36% and 65.06% |
| CCCc1cc(CNC2CCN(c3nc4ccccc4s3)CC2)on1 |  | 84.7% and 90.12% |
| CS(=O)(=O)NC1CCCN(C(=O)NCc2ccoc2)C1 (configuration not stated) | 4.932 |  |
| CN(CC1(CO)CCCC1)c1nc2c(c(=O)[nH]1)Cc1ccccc1OC2 |  | 63.62% and 42.71% |
| CN(C)c1ccc(C(=O)N2CCC(c3cc4ncccc4[nH]3)CC2)cc1 | -1.989 |  |
| CCOc1cc(C)nc(N2CCN(C(=O)CN(C)C3CC3)CC2)n1 | 8.163 |  |
| CC(=O)N1CCN(Cc2coc(-c3cccc(F)c3)n2)CC1 |  | -29.73% and -43.84% and -27.15% |
| COCCC(=O)N1CCCN(Cc2nccn2C(C)C)CC1 | 9.219 |  |
| CN(C)c1nc2c(c(=O)[nH]1)Cc1ccccc1OC2 |  | 9.66% and 16.82% |
| C[C@H]1C(=O)NC[C@H]2CN(Cc3cccc(F)c3)C[C@H]21.O=C(O)C(F)(F)F | -1.083 |  |
| CC(O)CN1CCC(CNCc2ccc(C(N)=O)cc2)CC1 (configuration not stated) | 0.9015 |  |
| Cc1sc2c(C3CCNCC3)nc(Nc3cccc(F)c3)n2c1C.Cl |  | 63.64% and 42.54% and 49.37% |
| CCOc1ccc(C#N)cc1NCC(=O)NC(=O)Nc1ccccc1 | -20.07 |  |
| NC(=O)C1CN(c2ccc(Br)cn2)CCO1 (configuration not stated) |  | -39.17% and -33.44% |
| COCCN(C(=O)c1ccccn1)c1nc2c(s1)CCc1c-2cnn1C |  | 80.83% and 57.64% and 71.31% |

| Structure (SMILES) | Percent Effect [%] | Percent Effect (10 mM as filed; unlikely as a test dose) |
| --- | --- | --- |
| CC(C)CN1C(=O)C[C@@H]2[C@@H]1CCN2Cc1cccc(C#N)c1.O=C(O)C(F)(F)F | 7.99 |  |
| O=C(c1ccncc1)N1CCc2[nH]nc(Nc3ccccc3)c2C1 | -2.217 |  |
| COc1c(C2CCCN2C(=O)c2ccc3c(c2)OCO3)c(C)nn1C (configuration not stated) | 6.2 |  |
| c1ccc(-c2noc(CN3CCc4cncnc4C3)n2)nc1 |  | 68.57% and 81.28% and 66.45% |
| COCCN(C)c1ccc(NCc2ccsc2)nc1 |  | 67.62% and 57.94% |
| OC[C@@H]1CCCN1c1ccc(-c2nc(COc3ccccc3)no2)cn1 | 3.859 |  |
| Cc1n[nH]c(C)c1-c1cnc(CC2CCN(C)C2)cn1 (configuration not stated) | -7.497 |  |
| O=C1C(NCc2nnc3n2CCCC3)CCCN1c1ccccc1 (configuration not stated) | 6.53 |  |
| COc1cc(N[C@@H](Cc2ccccc2)C(N)=O)ncn1 | 10.88 |  |
| CCCN1Cc2ccccc2CC1C(=O)NC (configuration not stated) | -3.834 |  |
| O[C@H]1CN(CCCOc2ccccc2F)CC[C@@]12CCCO2 | 14 |  |
| Cc1nc(-c2ccsc2)sc1C(=O)N1CCn2c(C)nnc2C1 | 4.116 |  |
| Cc1cc(C)n(C(=O)Cn2nc(C)c(I)c2C)n1 | -1.053 |  |
| c1ccc(-c2ccc(CN3CCOC(Cn4cncn4)C3)cc2)cc1 (configuration not stated) | -3.122 |  |
| c1ccc(OCCN2CCC(c3cnccn3)CC2)cc1 | 9.194 |  |
| CCOCC1CN(C(=O)c2cscn2)Cc2cnn(CC3CC3)c21 (configuration not stated) | 11.53 |  |
| CN(C)C(=O)CN1CCCCC1c1nc(N)ncc1-c1ccc(Cl)cc1 (configuration not stated) | -1.537 |  |
| Cn1cc(CN2CC[C@H](O)[C@@H]2Cc2ccncc2)cn1 | 14.17 |  |
| CCOc1ccc(CC(=O)N2CCCC(n3nc(C)nc3C)C2)cc1 (configuration not stated) | -2.342 |  |
| COc1ccc(CN2CCN(C(C)=O)CC3(CC(=O)N(C)C3)C2)cc1.O=C(O)C(F)(F)F (configuration not stated) | 6.785 |  |
| c1cc2c(cc1CN(Cc1nc(C3CC3)no1)C1CCCC1)OCO2 |  | 12.71% and 9.481% and -1.226% |
| COc1ccc2c(c1)[C@@H](CCNC(C)=O)CC(C)(C)O2 | 3.641 |  |
| Cc1ccc(Nc2nccc(C3CCCN(CC(=O)N(C)C)C3)n2)nc1 (configuration not stated) |  | 76.43% and 66.32% and 68.98% |
| Cc1ccc(CNC(=O)NC(C)Cn2cccn2)cn1 (configuration not stated) | 11.6 |  |
| Cl.Cn1ncc2c1CCCC2NCc1cccc(C(F)(F)F)c1 (configuration not stated) | -3.477 |  |

| Structure (SMILES) | Percent Effect [%] | Percent Effect (10 mM as filed; unlikely as a test dose) |
| --- | --- | --- |
| CN(C)c1ncc(-c2ccc(F)cc2)c(C2CNCCO2)n1.Cl (configuration not stated) | 8.117 |  |
| CN(C)C(=O)CN1CCC2(CC1)CC(=O)c1c(ccc3ccccc13)O2 | 16.77 |  |
| CC(Cn1cccn1)NC(=O)NCCc1cccs1 (configuration not stated) | -5.389 |  |
| COc1ccccc1OCCNC(=O)CN1CCc2cncnc2C1 | -7.271 |  |
| CCc1nc(CN2CCN(CC(O)c3ccccc3)CC2)no1 (configuration not stated) |  | 4.576% and 5.713% and -3.353% |
| CN1CCCC1c1ccnc(-c2ccccc2)n1 (configuration not stated) | 8.44 |  |
| CC(=O)N1CCCC1(C)c1nc(C)no1 (configuration not stated) | 0.7282 |  |
| CC(C)N1CCO[C@@H]2CN(C(=O)NCc3ccccc3)CC[C@@H]2C1.O=C(O)C(F)(F)F | 8.185 |  |
| CN1CCC(CCc2ccnc(NC(=O)c3ccccn3)c2)CC1 |  | 67.18% and 85.05% and 49.69% |
| CC(O)CN1CCN(Cc2csc(-c3ncccn3)n2)CC1 (configuration not stated) |  | 68.95% and 42.73% and 61.03% |
| CC1CCN(S(=O)(=O)NCc2ccccc2Cn2cccn2)CC1 | 3.533 |  |
| Cn1ncc2c1CCCC2NCc1ccc(Cl)s1 (configuration not stated) |  | -1.156% and -7.705% and -11.46% |
| CC(C1CC1)N(C)C(=O)c1cnc(-c2ccc3c(c2)OCO3)s1 (configuration not stated) |  | 53.72% and 75.58% and 50.81% |
| Cn1cnc(-c2cc(C(=O)N3CCOCC3)c3ccccn23)c1 | -1.371 |  |
| O=C(O)C(F)(F)F.O=C(O)C(F)(F)F.O=C1CC2(CCN(Cc3cccnc3)C2)CN1c1ccc2c(c1)OCO2 (configuration not stated) | 12.41 |  |
| c1ccc(-c2nnc(N3CCCC4(CCOC4)C3)s2)cc1 (configuration not stated) |  | 67.59% and 93.8% and 88.49% |
| O=C(Nc1cc(C2CCOCC2)[nH]n1)c1cscn1 | 17.19 |  |
| Cc1cc(CN(C)C(=O)c2ccc(OC(C)C)nc2)no1 | 6.375 |  |
| Cc1cncc(NC(=O)c2ccc(CN3CC[C@H](O)C3)cc2)c1 |  | 88.45% and 79.14% |
| O=C(Nc1cc(-c2ccccc2)on1)N1CCN(CCO)CC1 |  | 64.88% and 38.14% |
| O=C(NCC1CCCCC1)NC1CCCc2c1cnn2CCO (configuration not stated) |  | 38.6% and 33.33% and 56.01% |
| COc1ncnc(N(C)C)c1NC(=O)c1cscc1C | -11.09 |  |
